{"source": "ChEMBL document CHEMBL3988442", "about": "“University of Dundee, Small-Polar-MMV Screening Library” (2021)", "note": "In all, about 48,000 compounds went through this assay and about 13,000 (27%) showed an effect of 50% or more. The list shows a part of the results."}
{"test_system": "Wolbachia pipientis", "assay": "Anti-Wolbachia Cell-Based Screen", "type": "functional", "parameters": "scale not given: in the data most compounds retested in dose-response had high values", "conditions": "5 µM", "units": {"Percent Effect": "%"}}
{"molecule": "CC(=O)N1CCOCC2(C1)CN(S(C)(=O)=O)CCO2", "note": "(stereo not drawn)", "Percent Effect": -9.255}
{"molecule": "COCCN(Cc1ccccn1)C(=O)c1ccc(=O)n(C)c1", "Percent Effect": 4.944}
{"molecule": "CN1CCCCC1Cc1nc2c(cc1C(N)=O)CCC2", "note": "(stereo not drawn)", "Percent Effect": -3.187}
{"molecule": "CN(C)C(=O)CN(C)C(=O)c1cccn1CCc1ccccc1", "Percent Effect": -9.709}
{"molecule": "O=C(Cc1ccc2c(c1)OCCO2)N1CCCC(n2cncn2)C1", "note": "(stereo not drawn)", "Percent Effect": 8.803}
{"molecule": "CN(Cc1ccc(-n2ccnc2)cc1)Cc1ncc[nH]1", "Percent Effect": -4.002}
{"molecule": "CC(C)(C)c1cnc(CN2CCC[C@H]2CO)o1", "Percent Effect": -3.159}
{"molecule": "CC(NC(=O)Cc1cccs1)(C(N)=O)c1cccc(Cl)c1", "note": "(stereo not drawn)", "Percent Effect": 80.31}
{"molecule": "CN(C)c1cccc(C(=O)Nc2cn(C)c(=O)n(C)c2=O)c1", "Percent Effect": -7.07}
{"molecule": "OCC1(CCOc2ccccc2)CCCN(c2ccc(Cl)cn2)C1", "note": "(stereo not drawn)", "Percent Effect": 19.44}
{"molecule": "O=C(c1ccc[nH]1)N1CCN(CC2CCOc3ccccc3C2)CC1", "note": "(stereo not drawn)", "Percent Effect": -0.508}
{"molecule": "Cc1ccc(CN(Cc2ccncc2)C2CC(C)(C)NC(C)(C)C2)o1.O=C(O)CC(O)(CC(=O)O)C(=O)O", "Percent Effect": 117.7}
{"molecule": "CCN(CCNC(=O)c1ccccc1Br)C1CC1", "Percent Effect": -1.027}
{"molecule": "CN(C)C(=O)CCC[S+]([O-])Cc1ccc(F)c(F)c1", "note": "(stereo not drawn)", "Percent Effect": -13.45}
{"molecule": "CN(C)CCOCc1nnc2n1CCN(Cc1ccco1)CC2.O=C(O)C(F)(F)F.O=C(O)C(F)(F)F", "Percent Effect": 99.11}
{"molecule": "Cc1cc(N2CCC(Cc3cccnc3)CC2)ncn1", "Percent Effect": 156}
{"molecule": "Cc1nc(C(C)C)sc1C(=O)N1CCC(C(N)=O)CC1", "Percent Effect": 81.6}
{"molecule": "Cc1noc(C)c1CNC(=O)C1(NS(C)(=O)=O)CCCCC1", "Percent Effect": -47.58}
{"molecule": "Cc1ccc(C(=O)N2CCC(=O)N(CC3CC3)C(C(C)C)C2)c(=O)[nH]1", "note": "(stereo not drawn)", "Percent Effect": 0.658}
{"molecule": "Cc1nn(C)c(C)c1OCC(=O)NCc1cccc(CO)c1", "Percent Effect": -2.193}
{"molecule": "Cn1c(C(=O)N2CCC(CC(N)=O)CC2)c(Cl)c2ccccc21", "Percent Effect": -9.644}
{"molecule": "CCCc1cnc(C)nc1N1CCC(F)(F)CC1", "Percent Effect": -3.547}
{"molecule": "CCn1nc(C)c(CN(CCCN(C)C)Cc2ccccn2)c1C", "Percent Effect": 80.15}
{"molecule": "Cc1nc(CN(C)C2CCN(CCCOc3ccccc3C)C2)no1", "note": "(stereo not drawn)", "Percent Effect": 109.1}
{"molecule": "CC(C)COC(C)C(=O)N1CCCC1", "note": "(stereo not drawn)", "Percent Effect": -7.961}
{"molecule": "O=C(O)C(F)(F)F.O=C(c1cccc(O)c1)N1CCC2(CCN2c2ncccn2)C1", "note": "(stereo not drawn)", "Percent Effect": 103.8}
{"molecule": "Cc1cc(N2CCCC2c2nnc3n2CCCCC3)nc(C)n1", "note": "(stereo not drawn)", "Percent Effect": 112.6}
{"molecule": "NS(=O)(=O)CCN(CCc1cccc(F)c1)C1CCCC1", "Percent Effect": 101.5}
{"molecule": "O=C(NCC1CC1)[C@H]1C[C@@H]2CCN(CCc3ccccc3)C[C@H]2O1.O=C(O)C(F)(F)F", "Percent Effect": 16.57}
{"molecule": "CCN(Cc1ccoc1)C(C(N)=O)c1ccc(C#N)cc1", "note": "(stereo not drawn)", "Percent Effect": 0.4454}
{"molecule": "O=C(Nc1ccc(S(=O)(=O)Nc2c(F)cccc2F)cc1)N1CCCC1", "Percent Effect": -7.034}
{"molecule": "Nc1cc2c(nn1)CCN(C(=O)CCc1ccc3c(c1)OCO3)C2", "Percent Effect": -16.52}
{"molecule": "Cc1ccc(N2CCCN(C(=O)C(C(C)C)n3cncn3)CC2)nn1", "note": "(stereo not drawn)", "Percent Effect": 1.391}
{"molecule": "Cc1noc(C)c1C(=O)NCC(c1ccc(F)cc1)N(C)C", "note": "(stereo not drawn)", "Percent Effect": -4.601}
{"molecule": "CCCc1noc(CNc2cc(C[S+](C)[O-])ccc2Cl)n1", "note": "(stereo not drawn)", "Percent Effect": -7.446}
{"molecule": "CCc1ccc(NC(=O)N2C[C@H]3C[C@H](C(=O)NC)[C@@H](C2)O3)cc1", "Percent Effect": -8.923}
{"molecule": "COCCNC(=O)c1cccnc1Sc1cc(OC)ccc1OC", "Percent Effect": 161.9}
{"molecule": "Cc1csc(CN(CC2CCCO2)C(=O)c2cccnc2C)n1", "note": "(stereo not drawn)", "Percent Effect": -5.515}
{"molecule": "COc1ccc(CNC(Cc2ccsc2)c2ccc(C)cn2)c(OC)c1", "note": "(stereo not drawn)", "Percent Effect": 101.2}
{"molecule": "CC(C)C(=O)N1CCc2onc(C(=O)NCCN(C)C)c2C1.O=C(O)C(F)(F)F", "Percent Effect": 7.945}
{"molecule": "CC(C)C(Sc1nncn1C1CC1)C(=O)NCc1cccnc1", "note": "(stereo not drawn)", "Percent Effect": 102}
{"molecule": "Cn1cc(N2C(=O)CC[C@@H]3[C@H]2CCN3CC2CCOCC2)cn1.O=C(O)C(F)(F)F", "Percent Effect": 100.5}
{"molecule": "Fc1cccc(CCN(c2ccc3nnnn3n2)C2CC2)c1", "Percent Effect": -14.94}
{"molecule": "COc1ccc2nnc(CCC(=O)Nc3nc4c(s3)CCCCC4)n2n1", "Percent Effect": 106.8}
{"molecule": "N#Cc1ccc(NCc2cccc(OCC3CCCO3)c2)nc1", "note": "(stereo not drawn)", "Percent Effect": 63.12}
{"molecule": "CC(=O)Nc1nc(C(=O)NC(C)c2ccncc2)cs1", "note": "(stereo not drawn)", "Percent Effect": -2.068}
{"molecule": "COCC(=O)N[C@H](C)c1c(-c2ccc(Cl)cc2)noc1C(=O)O", "Percent Effect": -3.12}
{"molecule": "Cc1cccc(CN2C(=O)CCC23CCN(C(=O)NC(C)C)CC3)n1.O=C(O)C(F)(F)F", "Percent Effect": 107.8}
{"molecule": "CC1(C)OCC2(CO1)CN(C(=O)c1cccc3ccccc13)C2", "Percent Effect": -8.289}
{"molecule": "CN1CCCN(C(C(=O)O)c2ccc3c(c2)OCO3)CC1", "note": "(stereo not drawn)", "Percent Effect": -6.004}
{"molecule": "CCN(CC)CCn1ccnc1-c1cccc(C#N)c1", "Percent Effect": 11.68}
{"molecule": "O=S(=O)(NCCNc1ccc(-n2cccc2)nn1)c1cccs1", "Percent Effect": 19}
{"molecule": "Cc1ccc(N2CC3(COCCN(Cc4ccncc4)C3)OCC2=O)s1.O=C(O)C(F)(F)F.O=C(O)C(F)(F)F", "note": "(stereo not drawn)", "Percent Effect": 7.716}
{"molecule": "CN(Cc1cnn(C)c1)C(=O)c1ccc(=O)n(Cc2ccccc2)n1", "Percent Effect": 97}
{"molecule": "CC(C)Cc1noc(CN2CCC(NC(=O)c3cccs3)CC2)n1", "Percent Effect": 5.621}
{"molecule": "O=C(c1ccno1)N1CCC2(CC1)C(=O)Nc1ccccc12", "Percent Effect": 0.1339}
{"molecule": "Cc1n[nH]c(SCCNC2CCN(c3nc4ccccc4s3)CC2)n1", "Percent Effect": -0.1074}
{"molecule": "Nc1ccc(-c2cc(O)cc(CCC3CCCCN3)c2)cn1", "note": "(stereo not drawn)", "Percent Effect": -4.594}
{"molecule": "O=C(C1CCOCC1)N1CCOC(CC2CCCCC2)C1", "note": "(stereo not drawn)", "Percent Effect": 10.22}
{"molecule": "COc1ccccc1CC1CCCN(CCN2CCOC2=O)C1", "note": "(stereo not drawn)", "Percent Effect": -15.91}
{"molecule": "Cc1ccc(S(=O)(=O)N2CCN(CCC#N)CC2)s1", "Percent Effect": 7.923}
{"molecule": "O=C(COCC1CC1)N1CCCC1c1nc(-c2ccccc2F)c[nH]1", "note": "(stereo not drawn)", "Percent Effect": 4.201}
{"molecule": "CN1CCCC(N(C)C(=O)c2ccc(NC(=O)c3cc[nH]n3)cc2)C1", "note": "(stereo not drawn)", "Percent Effect": -7.369}
{"molecule": "Cc1cc(CNC2CCc3nc(C(C)C)nn3C2)on1", "note": "(stereo not drawn)", "Percent Effect": 128.3}
{"molecule": "COCCN1C[C@@H]2CN(Cc3ccsc3)CCC[C@]2(C(=O)O)C1.O=C(O)C(F)(F)F.O=C(O)C(F)(F)F", "Percent Effect": 4.755}
{"molecule": "CC(=O)NC[C@@]1(COc2cnccn2)C[C@@H](O)[C@@H](O)C1.Cl", "Percent Effect": -2.09}
{"molecule": "CC(C(=O)N(Cc1ccc(C#N)cc1)CC(F)(F)F)S(C)(=O)=O", "note": "(stereo not drawn)", "Percent Effect": -0.5778}
{"molecule": "COCCO[C@H]1CCN(C(=O)c2cnccn2)[C@H]1Cc1ccncc1", "Percent Effect": -26.79}
{"molecule": "COCCCNC1CCCN(c2ccc(C)nn2)C1", "note": "(stereo not drawn)", "Percent Effect": 22.77}
{"molecule": "CN(Cc1nnc2n1CCC2)S(=O)(=O)c1ccc(Br)cc1Cl", "Percent Effect": 10.86}
{"molecule": "O=C(CCc1cccc(F)c1F)N1CCCC(n2cncn2)C1", "note": "(stereo not drawn)", "Percent Effect": 102.1}
{"molecule": "O=C(O)C(F)(F)F.O=S(=O)(C1CC1)N1CC[C@H](OCC2CC2)[C@@H]1Cc1cccnc1", "Percent Effect": -0.6171}
{"molecule": "OCCOCCN1CCCC1c1nc2cc(F)ccc2[nH]1", "note": "(stereo not drawn)", "Percent Effect": -0.6121}
{"molecule": "CS(=O)(=O)NC1CCCN(C(=O)Nc2cccnc2)C1", "note": "(stereo not drawn)", "Percent Effect": 122.7}
{"molecule": "Cc1nc(CN2CCC3(C2)CN(C(=O)c2ccc[nH]2)C3)cs1", "Percent Effect": 122.8}
{"molecule": "CN(CCO)C[C@@H]1CN(C(=O)c2cccc(OC(F)F)c2)C[C@@H]1CO", "Percent Effect": 95.7}
{"molecule": "CC(C)SCCNC(=O)c1cccc2ccnn12", "Percent Effect": 5.28}
{"molecule": "CCn1ccnc1CN1CCN(C(C)C(=O)NC2CCCCC2)CC1", "note": "(stereo not drawn)", "Percent Effect": -10.14}
{"molecule": "CC(C)c1cc(NC(=O)CN2CCCC2Cn2cccn2)on1", "note": "(stereo not drawn)", "Percent Effect": -0.3726}
{"molecule": "O=C(O)C(F)(F)F.O=C(c1cccnc1)N1C[C@@H](c2ccccc2)[C@@]2(CCNC2=O)C1", "Percent Effect": -21.16}
{"molecule": "CC(O)C(=O)N1CCN(c2ccccc2Cl)C(=O)C1", "note": "(stereo not drawn)", "Percent Effect": -6.675}
{"molecule": "CNC(=O)c1ccc(S(=O)(=O)NCCc2ccccn2)cc1", "Percent Effect": -1.31}
{"molecule": "CCC(CC)n1ncc(C(=O)NS(=O)(=O)c2ccsc2)c1C", "Percent Effect": -0.139}
{"molecule": "COCCC(=O)N1CCc2nc(N3CCOCC3)nc(NC(C)C)c2C1", "Percent Effect": -19.12}
{"molecule": "Cn1ccc(CN2CCC(OCc3ccccc3)CC2)cc1=O", "Percent Effect": 85.88}
{"molecule": "Cc1nn(C)c(C)c1C(C(=O)O)N1CCc2ccccc2C1", "note": "(stereo not drawn)", "Percent Effect": 39.47}
{"molecule": "Cc1nsc(N2CCCN(C(=O)NCc3cccnc3)CC2)n1", "Percent Effect": -3.745}
{"molecule": "O=C1CC[C@H]2CN(C3CCOCC3)CC[C@H]2N1CCC1=CCCCC1", "Percent Effect": 14.62}
{"molecule": "Cc1cc(C(=O)N2CCC(O)(Cn3c(C)cc4ccncc43)CC2)on1", "Percent Effect": 79.54}
{"molecule": "CC(Cn1cccn1)C(=O)N1CCC(Nc2cccnn2)CC1", "note": "(stereo not drawn)", "Percent Effect": -6.529}
{"molecule": "CC(C)=CCCC1(C)C=Cc2c(cc(C)n(CC(=O)O)c2=O)O1", "note": "(stereo not drawn)", "Percent Effect": 107.4}
{"molecule": "CSc1ccc(NC(=O)NCc2nncn2C2CC2)cc1F", "Percent Effect": 6.164}
{"molecule": "Cc1cc(NCCOCCS(C)(=O)=O)nc2ccccc12", "Percent Effect": -11.25}
{"molecule": "CN1CCc2nc(N(C)C)nc(N3CCC(O)CC3)c2C1", "Percent Effect": 12.64}
{"molecule": "Cc1ccc(CN2CCN(Cc3ccncc3)CC2=O)cc1", "Percent Effect": -11.1}
{"molecule": "c1csc(-c2nc(CNC3CCc4ncnn4C3)cs2)c1", "note": "(stereo not drawn)", "Percent Effect": -10.85}
{"molecule": "CCn1ccnc1CN1CCCN(CC2CC2)C(C(C)C)C1", "note": "(stereo not drawn)", "Percent Effect": -2.193}
{"molecule": "Cc1ncccc1O[C@H]1CCN(C(=O)Cc2cccs2)CC[C@@H]1O", "Percent Effect": 6.577}
{"molecule": "Cc1nc(CN(C)C(=O)c2ccc(Cn3cnnn3)cc2)cs1", "Percent Effect": -19.39}
{"molecule": "c1ccc2sc(N3CCN(c4ncnc5c4CCC5)CC3)nc2c1", "Percent Effect": -7.695}
{"molecule": "CCn1nc(CC(C)C)cc1C(=O)NCCCOC", "Percent Effect": -13.1}
{"molecule": "N#Cc1cn(CC(=O)NC2CC2)c2ccc(Br)cc2c1=O", "Percent Effect": -2.411}
{"molecule": "CCCN1CCN(C(=O)CCn2nc(C(F)(F)F)c(Br)c2C)CC1", "Percent Effect": 94.07}
